# Source: ChEMBL document CHEMBL4888484, “Replenishing the malaria drug discovery pipeline: Screening and hit evaluation of the MMV Hit Generation Library 1 (HGL1) against asexual blood stage Plasmodium falciparum ,using a nano luciferase reporter read-out” (2022)
# Hit rate of the full screen: of about 150,000 compounds, about 540 (0.36%) showed an effect of 50% or more. This is one part of a sample in which strong results are shown more often than they occur.
# Tested on: Plasmodium falciparum
# Assay: Primary screen in NF54 nanoGlo assay, in single point, at 2uM, 72h; a lower Z score goes with more inhibition
# Type: functional, Erythrocyte
# Settings: timepoint 72 hour
Structure (SMILES),% Inhibition [%],Z score
Oc1cccc(CN2CCC3(CC2)C[C@H](c2ccccc2)CN(C2CC2)C3)c1,76,-2.68
C[n+]1ccc(-c2ncc(-c3ccccc3)o2)c2ccccc21,75,-5.73
O=C(c1ccccc1Oc1ccccc1)N1CCO[C@]2(CNCCOC2)C1,5,-0.96
O=C(CCn1c(=O)[nH]c2ccsc2c1=O)NCc1ccccc1,59,-1.7
Cc1c(-c2nn(-c3ccccc3)c(-c3cnn(C)c3C)c2Cl)cnn1C,39,-4.45
C[C@H]1COCCN1C(=O)CCc1ccco1,-2,0.25
Cc1nc(C(=O)NC[C@@]23CCC[C@@H]2OCC3)c(-c2ccccc2)o1,0,-0.01
O=C1CCCN1c1ccc(NCc2cccc(O)c2)cc1F,-2,0.32
COc1ccc(-c2cn3c(C(=O)N4CCNC(=O)C4)csc3n2)cc1F,-19,2.43
O=C(C1CCC1c1ccc(F)cc1)N1CCCC(c2nc3ccc(F)cc3o2)C1 (centres undefined),-10,1.06
COCC(=O)Nc1cc(C)nn1-c1nc2c(c(=O)[nH]1)CCC2,1,-0.17
CC1CCN(C(=O)[C@H]2CCc3ncc(-c4ccc(F)cc4)n3C2)CC1,-7,1.27
CC[C@H]1CN2C=NC(N3CCN(C(=O)Nc4cc(F)cc(F)c4)CC3)=CC2=N1,68,-4.25
Cc1nnc(CN(C)Cc2c[nH]cn2)s1,4,-0.58
CCc1noc(C2(n3cccn3)CC2)n1,-8,0.8
CC[C@H](Oc1ccccc1C)c1nnc(C2(c3ccccc3)CC2)o1,-15,1.76
N#C[C@H]1C(=O)c2ccccc2N(Cc2ccccc2)C1=O,-5,0.84
CN1CCC[C@@H]1CCNC1CCN(c2ccc3c(c2)CCC3)CC1,21,-2.96
COCCN1CCC(CN(Cc2ccncc2)Cc2nc3ccc(F)cc3[nH]2)CC1,0,0.04
CCc1nc2cc(N3CCC(C(=O)N[C@@H](C)CC)CC3)cnc2nc1CC,-9,1.42
Clc1ccc(COc2ccc(Cl)cc2CNCCCn2ccnc2)c(Cl)c1,94,-11.1
Cn1nccc1[C@@H](O)CNC(=O)C1(c2cccnc2)CC2(CCC2)C1,-8,1.59
CC1CCCN(C(=O)C2CCC2)C1CN (centres undefined),-3,0.43
CCn1cnc2c(N3CCCOC3)ncnc21,-5,0.67
CC1=Nc2ccccc2C12CCN(C(=O)Nc1cncc(F)c1)CC2,11,-1.44
CCOC(=O)c1cn(CC2CCCCC2)c2nc(C)ccc2c1=O,23,-2.66

Structure (SMILES),% Inhibition [%],Z score
COc1nc(NC2CCS(=O)(=O)CC2)ncc1F,65,-7.11
O=C(CCc1ccccc1)N[C@H]1CC[C@H](Oc2ncc(F)cn2)CC1,-10,1.77
Cc1ccnc(Nc2ccc(N3CCNCC3)nn2)c1,56,-6.55
CC[C@@H](C(=O)Nc1cc(C)nn1-c1nc2c(c(=O)[nH]1)CCC2)c1ccccc1,17,-3.37
COCCc1nc(C)c([C@H](C)Nc2ccc3c(c2)CCC(=O)N3)s1,-15,1.74
COc1ccc(CNC/C=C/c2ccccc2)cc1,-20,2.3
Cc1ccc(C(=O)N(Cc2cccc(F)c2)c2ccc(CC(=O)N[C@@H](C)c3ccccc3)cc2)cc1,74,-8.26
CCc1cc(NC(=O)C2CN(C(=O)C3CCCCC3)C2)n(C)n1,-13,2.45
Cc1cccc2c1OCC[C@H]2NC(=O)Cn1cnc2c1CCNC21CCOCC1,-5,0.76
CC(C)c1cc(CN(Cc2cc(C(C)C)c(O)c(C(C)C)c2)C2CCCCC2)cc(C(C)C)c1O,95,-12.83
C[C@]1(C(=O)Nc2cn[nH]c2)CCCN(C(=O)c2ccccc2)C1,-8,1.66
Oc1ccc2ncccc2c1[C@@H](Nc1ccccn1)c1cccc(Cl)c1,34,-3.9
Cc1cc(C(=O)Nc2nc(C)cs2)on1,-13,2.13
O=C(Cn1ccc([C@H]2CCCNC2)n1)NCc1c(F)cccc1Cl,0,-0.03
O=C(CCCn1cccn1)NS(=O)(=O)c1ccc2ccccc2c1,-7,0.99
Cc1ccc([N+]2=C3CCCCCN3C[C@]2(O)c2ccc(OC(F)F)cc2)cc1,-12,1.97
Cn1n[n+](CC(=O)Nc2ccccc2Cl)c2ccccc21,41,-0.29
Cc1cc(N2CCC(C)CC2)nc2ccc(NC(=O)c3cccnc3)cc12,18,-2.1
CC(C)[C@H](NC(=O)c1cc(O)ccn1)C(=O)NC1CCCCC1,-5,0.48
O=C(Cn1nnc2ccccc21)N(Cc1ccccc1)C1(C(=O)Nc2ccc3c(c2)OCO3)CCCCC1,50,-5.71
CCCN1C(=O)c2ccccc2N2C(=O)CC[C@@]12C(=O)Nc1nc(C)cs1,2,-0.31
CCOc1nc(-c2cccc(F)c2)n(-c2ccc(NC(=O)Nc3ccc(F)cc3F)cc2)n1,-9,1.18
COc1cc(Cl)c(CNC(C)(C)CO)cc1OC,4,-0.67
CC(=O)Nc1ccc(-c2cn3c4ccccc4ccc3[n+]2C)cc1,87,-10.86
CC(C)Cc1noc(CNC(=O)c2nn(C)cc2Cl)n1,-7,1.19
Cc1cccc(NC(=O)C2C(=O)N[C@]34CCCCC3C2c2ccccc2O4)c1 (some centres undefined),2,-0.27
